Some test systems named below: NCI-H23 lung; NCI-H226 lung; NCI-H322M lung; HOP-62 NSCLC; NCI-H460 lung; HOP-92 NSCLC; NCI-H522 lung; A549/ATCC NSCLC; 786-0 renal; COLO 205 colon.
Holding throughout (assay): NCI-60 one-dose screen, 48 h (100 = growth as untreated, 0 = no growth, -100 = all killed)
Conditions in all cases: 10 µM unless noted

Compounds without any hit were thinned out: in the full panel of roughly 83,000, 20% have a hit.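 Compound tested at a single concentration for 48 hours in 96-well plates; a percent growth value below 10 was scored as active.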 Unmarked numbers belong to inactive results. Activity calls are given as the source filed them.

With `c1cncc(CNc2ccccc2-c2nnc(Nc3ccc4c(c3)OCCO4)o2)c1`, the growth in the test on NCI-H23 lung was 20.9%; in the test with NCI-H226 lung, 7.4% (active); in the test with NCI-H322M lung, 49.6%; in the test on HOP-62 NSCLC, 32.5%; with NCI-H460 lung, 4.61% (active); in the test on HOP-92 NSCLC, 136%. Besides, the growth in the test with NCI-H522 lung is -28.3% (active); in the test with A549/ATCC NSCLC, 31.8%; in the test with 786-0 renal, 42.4%; in the test with COLO 205 colon it was -21.9% (active).

With `Cc1ccc2nc(SCn3nnc4ccccc4c3=O)[nH]c2c1`, the growth in the test on NCI-H23 lung was 100%; in the test with NCI-H226 lung, 110%; in the test on NCI-H322M lung, 135%; in the test on HOP-62 NSCLC it was 88.9%; in the test on NCI-H460 lung it was 99.5%; with HOP-92 NSCLC, 82.8%. In addition, the growth is 89.5% in the test on NCI-H522 lung, 113% in the test with A549/ATCC NSCLC, 107% in the test with 786-0 renal and 75.9% with COLO 205 colon.

With `CC(=O)Nc1nc(C(=O)N2N=C(C)/C(=C/c3cccs3)C2=O)cs1`, the growth in the test on NCI-H23 lung was 107%; in the test on NCI-H226 lung, 101%; in the test with NCI-H322M lung it was 95.4%; in the test with HOP-62 NSCLC it was 99.1%; in the test on NCI-H460 lung it was 107%; in the test on HOP-92 NSCLC, 99.1%. Moreover, the growth in the test with NCI-H522 lung was 86.6%; in the test on A549/ATCC NSCLC it was 101%; in the test with 786-0 renal, 102%; with COLO 205 colon, 104%.

`COc1ccc(/C=C2\Oc3cc(OCCN4CCCC4)ccc3C2=O)c(OC)c1`: the growth in the test on NCI-H23 lung is 88.5%; in the test on NCI-H226 lung it was 97.8%; with NCI-H322M lung it was 101%; in the test on HOP-62 NSCLC it was 84.3%; with NCI-H460 lung, 93.9%; in the test with HOP-92 NSCLC, 79.7%. In addition, the growth with NCI-H522 lung was 104%; in the test on A549/ATCC NSCLC it was 99.4%; in the test with 786-0 renal, 88.2%; in the test with COLO 205 colon it was 92.8%.

As to `Clc1nc(Cl)c2ncn(C/C=C/Cn3cnc4c(Cl)nc(Cl)nc43)c2n1`, the growth is 94.7% with NCI-H23 lung; 94.2% with NCI-H226 lung; 94.6% with NCI-H322M lung; 94.3% with HOP-62 NSCLC; 84.5% with NCI-H460 lung; -13.3% (active) with HOP-92 NSCLC. Also, the growth in the test on NCI-H522 lung was 27.7%; in the test with A549/ATCC NSCLC, 71.6%; with 786-0 renal, 93.2%; in the test on COLO 205 colon, 63.3%.

Consider `O=C(O)Cc1ccc2c(c1)Cc1cccnc1O2`, for which the growth in the test with NCI-H23 lung was 98.9%; in the test with NCI-H226 lung, 91.7%; with NCI-H322M lung, 109%; in the test with HOP-62 NSCLC, 106%; in the test with NCI-H460 lung, 105%; in the test on HOP-92 NSCLC it was 112%. Besides, the growth was 95.7% with NCI-H522 lung, 96.1% in the test on A549/ATCC NSCLC, 98% with 786-0 renal and 111% with COLO 205 colon.

As for `COc1cc(/C=C2\CCCC3=C2NC(C)=NC3c2cc(OC)c(OC)c(OC)c2)cc(OC)c1OC` (stereo not given), the growth in the test on NCI-H23 lung was 33.9%; in the test with NCI-H226 lung, 37.7%; with NCI-H322M lung it was 41.1%; in the test on HOP-62 NSCLC it was 22%; in the test on NCI-H460 lung, -28% (active); with HOP-92 NSCLC, 70.7%. Besides, the growth in the test with NCI-H522 lung is 51.8%; in the test on A549/ATCC NSCLC, 16.2%; in the test on 786-0 renal, 18%; in the test on COLO 205 colon it was 19.2%.

With `CC[C@H](C)[C@@H]1NC(=O)[C@H]([C@@H](C)O)NC(=O)C(Cc2ccccc2)NC(=O)[C@@H]2CCCN2C(=O)C(C(C)C)NC(=O)C(Cc2ccccc2)NC(=O)CNC(=O)[C@@H]2CCCN2C1=O` (stereo not given in full), the growth with NCI-H23 lung is 82.5%; with NCI-H226 lung it was 65.8%; in the test with NCI-H322M lung, 85.3%; in the test on HOP-62 NSCLC, 76%; in the test on NCI-H460 lung it was 55.7%; with HOP-92 NSCLC, -18.4% (active). The growth in the test with NCI-H522 lung is 55.5%; with A549/ATCC NSCLC it was 56.6%; with 786-0 renal, 39.9%; in the test on COLO 205 colon, 79.7%.

As to `COc1ccc(-c2cn[nH]c2-c2cc(OC)c3c(c2)OCCO3)cc1`, the growth is 25.6% in the test with NCI-H23 lung; 57.1% with NCI-H226 lung; 50.7% in the test with NCI-H322M lung; 24% with HOP-62 NSCLC; 4.65% (active) in the test with NCI-H460 lung; 46.6% in the test on HOP-92 NSCLC. Also, the growth is -22.8% (active) with NCI-H522 lung, 30% in the test with A549/ATCC NSCLC, 33% in the test with 786-0 renal and -59.5% (active) in the test with COLO 205 colon.

For the compound `O=C(OCCCCOC(=O)n1cnc2ccccc21)n1cnc2ccccc21`, the growth with NCI-H23 lung is 99.7%; in the test with NCI-H226 lung it was 97.4%; with NCI-H322M lung, 105%; in the test on HOP-62 NSCLC, 98.3%; with NCI-H460 lung, 103%; in the test with HOP-92 NSCLC, 88.8%. Moreover, the growth in the test with NCI-H522 lung is 91.3%; in the test on A549/ATCC NSCLC, 92.5%; with 786-0 renal, 105%; in the test with COLO 205 colon it was 103%.

Take `C=C1C(=O)O[C@H]2[C@H]1CC/C(COC(=O)NCc1ccc(OC)cc1)=C\CC[C@@]1(C)O[C@@H]21`: the growth is 74.2% with NCI-H23 lung; 64.5% with NCI-H226 lung; 84.6% in the test with NCI-H322M lung; 67.5% in the test with HOP-62 NSCLC; 77.7% with NCI-H460 lung; 63.3% in the test on HOP-92 NSCLC. Further, the growth in the test on NCI-H522 lung is -55.5% (active); in the test on A549/ATCC NSCLC, 69.1%; in the test on 786-0 renal, 15.6%; in the test on COLO 205 colon, -17.7% (active).

Consider `c1ccn2nnnc2c1`, for which the growth is 94.8% in the test with NCI-H23 lung; 111% in the test on NCI-H226 lung; 102% in the test on NCI-H322M lung; 87% with HOP-62 NSCLC; 105% in the test on NCI-H460 lung; 103% in the test on HOP-92 NSCLC. The growth in the test on NCI-H522 lung was 101%; in the test on A549/ATCC NSCLC, 94.3%; in the test on 786-0 renal, 94.3%; in the test on COLO 205 colon, 90.6%.

Regarding `COC12CC(=O)C(C(C)=O)=C(O)C1(C)c1c(O)c(C)c(O)c(C(C)=O)c1O2` (stereo not given), the growth in the test with NCI-H23 lung was 50.5%; in the test with NCI-H226 lung, 81.2%; in the test with NCI-H322M lung it was 71.4%; with HOP-62 NSCLC, 86%; in the test with NCI-H460 lung, 55.1%; in the test on HOP-92 NSCLC, 46%. Also, the growth in the test on NCI-H522 lung is 70.1%; in the test on A549/ATCC NSCLC, 64.8%; in the test on 786-0 renal, 60.8%; in the test with COLO 205 colon it was 99.8%.

For `O=C(Cc1c(F)cccc1Cl)Nc1ccc(S(=O)(=O)Nc2ncccn2)cc1`, the growth was 97.6% with NCI-H23 lung; 99.4% with NCI-H226 lung; 116% in the test on NCI-H322M lung; 96.2% in the test with HOP-62 NSCLC; 114% in the test on NCI-H460 lung; 91.1% with HOP-92 NSCLC. Moreover, the growth in the test on NCI-H522 lung was 104%; in the test with A549/ATCC NSCLC, 110%; with 786-0 renal, 103%; with COLO 205 colon, 105%.

For `Clc1cccc(Cl)c1Cn1c(-c2cncs2)nc2ccccc21`, the growth in the test on NCI-H23 lung is 71%; in the test with NCI-H226 lung, 88.6%; in the test with NCI-H322M lung, 87.5%; with HOP-62 NSCLC, 97%; in the test with NCI-H460 lung it was 101%; in the test with HOP-92 NSCLC, 71%. The growth with NCI-H522 lung is 76.6%; with A549/ATCC NSCLC, 73.1%; in the test with 786-0 renal, 87.6%; with COLO 205 colon, 99.5%.

Turning to `Cc1cccc(-n2c(C)nc3ccc(NC(=O)NCCCl)cc3c2=O)c1`, the growth with NCI-H23 lung was 86.8%; with NCI-H226 lung, 95.3%; in the test on NCI-H322M lung it was 105%; with HOP-62 NSCLC, 96%; with NCI-H460 lung it was 100%; with HOP-92 NSCLC it was 86%. For the same compound, the growth in the test on NCI-H522 lung was 98.9%; with A549/ATCC NSCLC it was 101%; in the test with 786-0 renal, 93.5%; with COLO 205 colon, 104%.

For the compound `C=CCN=C1NC(=O)/C(=C/c2cc(C(C)(C)C)c(O)c(C(C)(C)C)c2)S1`, the growth was 90.2% with NCI-H23 lung; 97.7% with NCI-H226 lung; 87.9% with NCI-H322M lung; 77.2% in the test with HOP-62 NSCLC; 72.8% with NCI-H460 lung; 82.2% in the test with HOP-92 NSCLC. Also, the growth in the test on NCI-H522 lung is 44.5%; in the test on A549/ATCC NSCLC, 63.4%; with 786-0 renal, 66.1%; in the test on COLO 205 colon, 81.3%.

Take `COC(=O)CC/C(C)=N\Nc1ccc([N+](=O)[O-])cc1`: the growth in the test with NCI-H23 lung was 95.8%; in the test on NCI-H226 lung it was 76.3%; in the test with NCI-H322M lung, 76.5%; with HOP-62 NSCLC it was 59.7%; with NCI-H460 lung, 24.8%; in the test on HOP-92 NSCLC, 92.7%. Further, the growth was 38.4% in the test on NCI-H522 lung, 24.6% in the test with A549/ATCC NSCLC, 75.4% in the test with 786-0 renal and 54% with COLO 205 colon.

`CN(C)CCCNC(=O)C(c1ccccc1)c1ccccc1`: the growth with NCI-H23 lung is 93.5%; with NCI-H226 lung, 106%; in the test with NCI-H322M lung, 102%; with HOP-62 NSCLC it was 103%; in the test with NCI-H460 lung, 112%; in the test on HOP-92 NSCLC, 98%. Moreover, the growth with NCI-H522 lung is 89.9%; in the test with A549/ATCC NSCLC, 89.9%; with 786-0 renal, 102%; with COLO 205 colon it was 106%.

`CCC(=O)Oc1cc(/C=C/C(=O)O[C@H]2C[C@H]3CN4CCc5c([nH]c6cc(OC)ccc56)[C@@H]4C[C@@H]3[C@@H](C(=O)OC)[C@@H]2OC)ccc1OC`: the growth in the test on NCI-H23 lung was 86.7%; with NCI-H226 lung, 67%; in the test with NCI-H322M lung, 122%; with HOP-62 NSCLC it was 89%; in the test with NCI-H460 lung, 93.5%; in the test with HOP-92 NSCLC, -1.22% (active). Also, the growth in the test on NCI-H522 lung is 84%; with A549/ATCC NSCLC, 80.5%; in the test on 786-0 renal, 70.3%; with COLO 205 colon, 69.5%.

In the case of `Cc1oc2ncnc(Nc3ccccc3)c2c1C(=O)NCCO`, the growth with NCI-H23 lung is 92%; with NCI-H226 lung it was 106%; in the test with NCI-H322M lung, 108%; with HOP-62 NSCLC, 99%; with NCI-H460 lung it was 98.6%; in the test with HOP-92 NSCLC it was 88.6%. Also, the growth is 96.6% in the test with NCI-H522 lung, 98.1% with A549/ATCC NSCLC, 98.7% with 786-0 renal and 100% in the test with COLO 205 colon.

Values taken from PubChem BioAssay (NCI).
